# Results published in PubChem BioAssay AID651660 (Broad Institute, 2012).
# About 15 (0.8%) of roughly 1,900 compounds were called active. The sample holds actives, similar compounds and a random draw of the others, so the mix is not that of the screen. Values without a mark were called inactive.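 How the source made its calls: active means every replicate shows at least 50% inhibition; inconclusive means mean inhibition at least 50% but some replicate below; inactive means the rest.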
# Molecular target: DNA repair protein RAD52 homolog (Homo sapiens) (UniProt P43351)
# Sequence (P43351 whole entry, looked up): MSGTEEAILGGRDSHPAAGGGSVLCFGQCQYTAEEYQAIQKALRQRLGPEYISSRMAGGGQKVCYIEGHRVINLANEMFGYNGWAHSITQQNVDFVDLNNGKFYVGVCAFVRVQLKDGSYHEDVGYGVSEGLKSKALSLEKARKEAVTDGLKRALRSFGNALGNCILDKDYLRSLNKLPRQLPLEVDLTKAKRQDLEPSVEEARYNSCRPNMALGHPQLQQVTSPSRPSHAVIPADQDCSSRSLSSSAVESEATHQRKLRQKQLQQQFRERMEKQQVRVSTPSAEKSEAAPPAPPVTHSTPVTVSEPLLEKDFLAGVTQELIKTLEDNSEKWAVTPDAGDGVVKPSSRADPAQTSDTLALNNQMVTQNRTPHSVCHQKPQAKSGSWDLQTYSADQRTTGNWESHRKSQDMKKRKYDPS
# Test: inhibition of RAD52-mediated strand annealing – biochemical, FRET, single point, primary screen (AID 651660);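 further: 0% = median of neutral control wells and 100% = median of positive control wells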
# Details: Recombinant RAD52 ssDNA annealing, FRET fluorescence, 30 min; at 18.7 µM; active compounds read high
row,SMILES,inhibition
1,COc1ccc(/C=C(/C#N)c2cccnc2)cc1OC,-8.25%
2,CC1CCN(CCOCCOc2ccccc2Br)CC1,-6.71%
3,COc1cccc(CN2C(=O)N(C(C)C)C(N(O)C(=O)NC(C)C)C2(C)C)c1OC (configuration not stated),2.14%
4,CC(C)c1ccccc1OCCNC(=S)NC(=O)c1cccnc1,-11.8%
5,CC(C)CC(NC(=O)CNC(=O)C1O[C@@H]2OC(C)(C)O[C@@H]2[C@H]2OC(C)(C)O[C@@H]12)C(=O)O (some centres not stated),-7%
6,CCN(CC)c1ccc(C2=NNC(=O)CC2C)cc1[N+](=O)[O-] (configuration not stated),-0.17%
7,Cc1nc2cc3ccccc3cc2c(=O)[nH]1,-5.13%
8,CC(=O)c1cccc2c(O)c(C3=Nc4ccccc4C3=O)[nH]c12,-6.23%
9,OC(CCCN1CCCCC1)(c1ccccc1)c1ccccc1,10.1%
10,CCOc1cc2oc(=O)c3c(c2cc1Cl)CCC3,-1.74%
11,O=C(CS(=O)(=O)Cc1ccccc1)NCc1ccc2c(c1)OCO2,1.08%
12,N/C(=N\OC(=O)c1ccc(Br)o1)c1ccccn1,-4.88%
13,COc1ccc2c(C=O)cn(C)c2c1,-1.85%
14,Nc1ccc2[nH]ncc2c1,59.5% (active)
15,CCC1CCc2c(sc(NC(=O)c3cccnc3)c2C(N)=O)C1 (configuration not stated),-5.46%
16,Clc1ccc(OCCCN2CCCCC2)c(Br)c1,5.3%
17,CCOC(=O)c1cc2c(nc1N)CC(C)(CC)OC2 (configuration not stated),-11.6%
18,Cn1c(=O)[nH]c(=O)c2c1ncn2CCN1CCOCC1,-9.6%
19,NC(=O)[C@@H]1[C@@H]2C(=O)N(c3ccc(F)cc3)C(=O)[C@@H]2[C@H]2C=Cc3ccccc3N21,-124%
20,C=C(C)COc1ccc(-c2n[nH]c(C)c2-c2ccc(OC)cc2)c(O)c1,17.8%
21,O=C(Nc1nc2ccccc2s1)c1ccc(F)cc1,4.49%
22,CN(C)CCCN1c2ccccc2Sc2ccc(C(F)(F)F)cc21,29.1%
23,O=C(OCCNC(=O)c1ccc2ccccc2n1)c1ccc(F)cc1,3.05%
24,COc1ccc2c(c1)[N+](C)(C)C(C)(C)C=C2C,2.05%
25,CN(C)CCCN1c2ccccc2Sc2ccccc21,7.51%
26,C[C@]12CC[C@@H]3c4ccc(O)cc4CC[C@H]3[C@@H]1C[C@@H](O)[C@@H]2O[C@@H]1O[C@H](C(=O)O)[C@@H](O)[C@H](O)[C@H]1O,5.26%

row,SMILES,inhibition
1,O=C(CCCCCCCC(=O)c1ccccc1)c1ccccc1,2.66%
2,COc1cccc(=O)c2c(C)n(CC(=O)c3ccccc3)c(C)c12,-138%
3,CCC(=O)Oc1ccc(/C(CC)=C(\CC)c2ccc(OC(=O)CC)cc2)cc1,-4.46%
4,Cc1ccc2c(c1)C(O)(CC(=O)/C=C/C=C/c1ccccc1)C(=O)N2 (configuration not stated),-10.7%
5,CC1(C)CC(=O)c2cn3c(nc2C1)nc1ccccc13,-4.04%
6,CC(=O)SC1CC2=CC(=O)CCC2(C)C2CCC3(C)C(CCC34CCC(=O)O4)C12 (configuration not stated),-15.3%
7,COc1cc2[nH]c3c(=O)n(CCN4CCOCC4)cnc3c2cc1OC,1.23%
8,O=C(CCC(=O)NCCO)NCCO,4.45%
9,CC(=O)C1=C(Nc2ccc(C)cc2)CC(C)(O)C(C(C)=O)C1c1ccco1 (configuration not stated),-76.2%
10,CCC(C)NCCOCCOc1ccc(Cl)cc1Br (configuration not stated),9.51%
11,CC1=C/C(=N\N=C2\NC(=O)C(CC(=O)Nc3ccccc3F)S2)CC(C)(C)C1 (configuration not stated),-3.25%
12,Cc1ccc2nc(NC3=NC(CC(=O)O)C(=O)N3)nc(C)c2c1 (configuration not stated),7.8%
13,CCN(Cc1cnn(C)c1)Cc1nc(C(c2ccccc2)c2ccccc2)no1,1.94%
14,CC(=O)N1CC2(C)CN(C(C)=O)CC(C)(C1)C2,-4.54%
15,O=C(OCC1OC2OC3(CCCCC3)OC2C2OC3(CCCCC3)OC12)c1ccccc1 (configuration not stated),-6.56%
16,OC12CCCCC1C(c1ccc3c(c1)OCO3)N(Cc1cccc(F)c1)CC2 (configuration not stated),-0.832%
17,Cc1ccc2nc(C)c3c(c2c1)OC(C(C)(Cl)Br)C3 (configuration not stated),3.5%
18,OCCOCCN1CCN(C(c2ccccc2)c2ccc(Cl)cc2)CC1 (configuration not stated),7.68%
19,CCN(CC)c1ccc([C@H]2[C@@H]3CCCC[C@]3(O)CCN2CC(=O)NCc2ccco2)cc1,-20.6%
20,CCN(CC)CCCNC(=O)C1c2ccccc2Oc2ccccc21,4.59%
21,CC[C@H](CO)NCCN[C@H](CC)CO,-5.2%
22,CCc1oc2ccccc2c1C(=O)c1cc(Br)c(O)c(Br)c1,-13.4%
23,CC(CN1c2ccccc2Sc2ccccc21)N(C)C (configuration not stated),7.73%
24,O=C(c1ccc(O)cc1)c1ccc(O)cc1O,-19.8%
25,O=C(/C=C/c1c[nH]c2ccccc12)c1cccc2ccccc12,-25.7%
26,COc1ccc(C(=O)C2CCCCC2=O)cc1 (configuration not stated),-11.5%

row,SMILES,inhibition
1,O=C(O)CCCNc1ccc(S(=O)(=O)Nc2ccccc2C(=O)O)cc1C(=O)O,-12.9%
2,S=C(NCCOCCOCCNC(=S)Nc1ccccc1)Nc1ccccc1,4.23%
3,CN1CCc2c(n(CC(O)CN(CCO)CCO)c3ccccc23)C1=O (configuration not stated),11.3%
4,COc1cccc2c1C(=O)O/C2=C/c1ccc2c(c1)OCO2,-3.05%
5,CCOc1ccc(NC2OC(C)C(O)C(O)C2O)c([N+](=O)[O-])c1 (configuration not stated),-2.79%
6,COc1ccc(CNCCC(c2ccc(F)cc2)c2ccc(OC(C)C)cc2)cc1OC (configuration not stated),57.6% (active)
7,CC(=O)C1=C(NC(=O)c2ccc(C(F)(F)F)cc2)C[C@@H]2[C@H]1C2(C)C,4.2%
8,OCCN1CCN(CCCN2c3ccccc3Sc3ccc(Cl)cc32)CC1,73.4% (active)
9,CCOC(=O)c1ccc(N2C(=O)C(CC(N)=O)N(CCc3ccc(OC)c(OC)c3)C2=S)cc1 (configuration not stated),3.53%
10,O=C(O)c1ccc(-c2ccc(O)c(F)c2)cc1,-3.36%
11,Cc1ccc2c(c1)C(O)(C1COC(C)(C)CC1=O)C(=O)N2C (configuration not stated),-1%
12,O=C(CN1C(=O)C2CCc3[nH]c4ccccc4c3C2C1=O)N1CCCC1 (configuration not stated),-14.6%
13,Cc1ccc2c(ccc(=S)n2C)c1,-5.88%
14,c1ccc(Nc2cccc3c(Nc4ccccc4)cccc23)cc1,51.9% (active)
15,CC(C)CCn1c(N2CCc3ccccc3C2)nc2c1c(=O)[nH]c(=O)n2C,-3.91%
16,Cc1nc(N[C@@H](Cc2c[nH]c3ccccc23)C(=O)O)c2oc3ccccc3c2n1,-19.8%
17,COc1ccc(-c2coc3c(CN4CCOCC4)c(O)ccc3c2=O)cc1,7.99%
18,COc1ccc(-c2[nH]ncc2CN(CCO)Cc2cccs2)c(F)c1,-3.67%
19,COC(=O)c1cc(-c2c(C)oc3cc(OC)ccc3c2=O)c(C)o1,2.67%
20,C/C(=N\N=C1\NC(=O)C(CC(=O)Nc2ccc(Cl)cc2)S1)c1ccco1 (configuration not stated),-15.6%
21,COc1cc(CC(=O)NCCc2ccc(S(N)(=O)=O)cc2)cc(OC)c1OC,-2.62%
22,CCn1c(O)c(/C=C2\C=Nc3ccccc32)sc1=O,8.58%
23,CC1(C)OC2OC(C(=O)N/N=C/c3ccccc3F)C3OC(C)(C)OC3C2O1 (configuration not stated),-8.91%
24,Cc1ccc2nc(N=C(N)N)nc(C)c2c1,66.7% (active)
25,CC(C)CC1c2[nH]c3ccccc3c2CCN1C(=O)CCC(=O)N(C)C (configuration not stated),-3.31%
26,CCOC(=O)c1c(O)c2c([nH]c1=O)CCCC2,2.81%

row,SMILES,inhibition
1,COc1ccc(C2CC(c3ccc([N+](=O)[O-])cc3)=NN2C(=O)c2ccccc2)cc1OC (configuration not stated),-4.95%
2,Cn1c2ccc(CC(=O)O)cc2c2cc(CC(=O)O)ccc21,-173%
3,COCCCNc1nc2c([nH]1)c(=O)[nH]c(=O)n2C,-1.14%
4,CC(NC(=O)OCc1ccccc1)C(=O)N1CC(O)CC1C(=O)O (configuration not stated),-5.77%
5,CC1(C)CC(=O)C2=C(C1)c1c(ccc3ccccc13)NC2c1ccco1 (configuration not stated),-27.1%
6,O=[N+]([O-])c1cc(/C=N/n2cnnc2)ccc1N1CCCC1,-0.23%
7,COc1ccc2c(=O)c(-c3cnn(-c4ccccc4)c3)c(C)oc2c1,-8.23%
8,CSc1cccc(NC(=O)/C=C/c2ccccc2)c1,5.27%
9,COC(=O)c1ccc(OCCCCN2CC(C)OC(C)C2)cc1 (configuration not stated),-1.97%
10,O=C(CS(=O)(=O)c1ccccc1)c1ccc2c(c1)OCCO2,-0.895%
11,COc1cc(CO)ccc1OCc1nnnn1-c1ccc(C)cc1,5.41%
12,CC(C)OC(=O)C1C2C=CC3(CN(CC4CCCO4)C(=O)C13)O2 (configuration not stated),-7.36%
13,Cc1ccc2c(c1)c1c3n2CCCN(Cc2ccccc2)C3CCC1 (configuration not stated),3.99%
14,CCc1cc(/C(Cc2ccccn2)=N\O)c(O)cc1O,-33.7%
15,CCCCc1oc2ccccc2c1C(=O)c1cc(I)c(OCCN(CC)CC)c(I)c1,72.2% (active)
16,Cc1ncc(C(=O)O)c(C(=O)O)c1N,-18.8%
17,N=C1C(c2ccccc2)=C(O)CN1CCCO,-1.52%
18,COc1ccc(S(=O)(=O)N2CCN(C(=O)COc3ccc4c(C)cc(=O)oc4c3)CC2)cc1,-4%
19,COc1ccccc1N=CC1=C(O)CC(c2ccccc2)CC1=O (configuration not stated),-25.4%
20,Cc1cccc(-n2c(Cc3ccccc3)n[nH]c2=S)c1,-6.53%
21,CN(C)CCOc1ccccc1Cc1ccccc1,1.84%
22,CCOC(=O)c1oc2cc(O)cc(C)c2c(=O)c1-c1cscn1,5.2%
23,Nc1ccc2nc(Cc3ccccc3)[nH]c2c1,33.4%
24,COc1ccc(-c2noc(CCc3ccccc3)n2)cc1,-6.01%
